High-throughput results as filed in PubChem.
TDP1 block: qHTS Assay for Inhibitors of Tyrosyl-DNA Phosphodiesterase (TDP1) | Potency, µM (doses to about 130 µM), actives largely listed as inhibitors | Tyrosyl-DNA phosphodiesterase 1 (Homo sapiens), Q9NUW8 | 0.28% of 350,000 active | recombinant TDP1, AlphaScreen DNA substrate cleavage; further: nearly all actives have a fitted effect of over 40% in size
Target sequence (Q9NUW8 whole entry, looked up): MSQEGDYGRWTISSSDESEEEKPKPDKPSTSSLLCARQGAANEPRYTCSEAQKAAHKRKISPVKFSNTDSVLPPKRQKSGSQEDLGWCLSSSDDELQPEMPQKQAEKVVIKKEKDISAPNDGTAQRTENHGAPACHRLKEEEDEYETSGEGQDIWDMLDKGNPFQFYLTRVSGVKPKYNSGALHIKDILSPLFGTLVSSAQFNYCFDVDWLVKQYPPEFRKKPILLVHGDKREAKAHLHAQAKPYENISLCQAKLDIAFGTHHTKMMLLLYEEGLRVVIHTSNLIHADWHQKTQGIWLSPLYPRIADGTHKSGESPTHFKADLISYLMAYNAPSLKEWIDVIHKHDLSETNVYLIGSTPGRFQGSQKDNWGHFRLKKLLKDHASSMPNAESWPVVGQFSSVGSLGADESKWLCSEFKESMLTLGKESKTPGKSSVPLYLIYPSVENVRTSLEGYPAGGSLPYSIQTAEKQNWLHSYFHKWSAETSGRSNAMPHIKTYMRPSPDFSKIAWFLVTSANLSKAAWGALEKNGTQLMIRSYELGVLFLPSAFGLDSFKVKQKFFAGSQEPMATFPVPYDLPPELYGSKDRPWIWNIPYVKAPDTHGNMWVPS
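Steps: enzyme plus compound, 15 min RT; add biotin/phosphotyrosine-FITC oligonucleotide (15 nM final), react 5 min; add donor/acceptor beads (10 ug/ml final), 10 min; read AlphaScreen. Tdp1 at 1 nM final.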
TDP1 cell noCPT: qHTS for Inhibitors of human tyrosyl-DNA phosphodiesterase 1 (TDP1): qHTS in cells in absence of CPT. DT40 Tdp1-/- hTDP1 cells, no CPT, ATP luminescence, 48 h. Potency, µM (doses to about 46.2 µM), hits mostly inhibitors. 15% of 420,000 active; further: nearly all actives have a fitted effect of over 55% in size
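No-CPT arm: Tdp1-/-;hTDP1 DT40 cells (400/well) plus compounds, incubated ≥48 hr at 37 °C. Readout CellTiter-Glo luminescence.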
RORgamma inh: qHTS for inhibitors of ROR gamma transcriptional activity | Nuclear receptor ROR-gamma (Mus musculus), P51450 | Drosophila S2 Gal4-RORgamma UAS-luciferase reporter, 20 h | Potency, µM (top dose mostly 53.6 µM), usual class: inhibitors | 5.4% of 310,000 active | AID 2551, 2010; further: nearly all actives have a fitted effect of over 60% in size
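Compounds are pin-transferred onto Drosophila Schneider cells expressing a copper-inducible Gal4–ROR gamma transactivation domain fusion. After 1 hr, copper sulfate is added to 700 uM final; luciferase is read 20 hr later.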
Gal4-VP16 FLuc: VP16 counterscreen qHTS for inhibitors of ROR gamma transcriptional activity. Drosophila S2 Gal4-VP16 UAS-luciferase, luminescence, 20 h. Potency, µM (series often up to 53.6 µM), usual class: inhibitors. 3.5% of 310,000 active;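 further: Gal4-VP16 expression switched on by copper sulfate through the metallothionein promoter; nearly all actives have a fitted effect of over 50% in size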
DT40 TDP1 CPT: qHTS for Inhibitors of human tyrosyl-DNA phosphodiesterase 1 (TDP1): qHTS in cells in presence of CPT | Potency, µM (doses to about 46.2 µM), hits mostly inhibitors | chicken DT40 Tdp1-/-;hTDP1 cells + 20 nM CPT, ATP luminescence, 48 h | 12% of 420,000 active; further: nearly all actives have a fitted effect of over 55% in size
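Cell growth measured by CellTiter-Glo luminescence after a minimum 48 h, 37 C compound exposure with 20 nM CPT in Tdp1-knockout DT40 cells stably expressing hTDP1, seeded 400/well; qHTS titration format.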
Numbers stand for hits. Rows were chosen to be rich in hits. Some 19% of all compounds tested hit in one or more screens of this group. The call rests on the fitted dose curve; in most records, active means well fitted curve in the direction sought with a large enough effect; inconclusive means small, poorly fitted or top-dose-only effect, or another doubt; inactive means no such curve, though single readings can be large; an effect the other way counts as inactive or inconclusive.

`COc1ccc(CN2C[C@@H](CO)O[C@@H](n3cnc4c(N5CCN(c6ccccc6)CC5)ncnc43)C2)cc1` gave TDP1 cell noCPT 16µM and DT40 TDP1 CPT inconclusive.
Screening O=C(COc1ccc(/C=N/NS(=O)(=O)c2ccccc2)cc1)Nc1cccc(Cl)c1 returned TDP1 block inactive, TDP1 cell noCPT 21µM, RORgamma inh inconclusive, Gal4-VP16 FLuc inactive and DT40 TDP1 CPT inconclusive.
For O=C(c1ccccc1)c1ncc[nH]1 the results were TDP1 cell noCPT inactive, RORgamma inh inactive, Gal4-VP16 FLuc inactive and DT40 TDP1 CPT inactive.
CCN(c1ccccc1)S(=O)(=O)c1ccc2c(c1)OCCO2 was read as TDP1 block inactive, TDP1 cell noCPT inconclusive and DT40 TDP1 CPT 16µM.
For C[C@@H]1CN([C@@H](C)CO)S(=O)(=O)c2ccc(Br)cc2O[C@H]1CN(C)C(=O)C1CCC1 the results were TDP1 cell noCPT 16.4µM and DT40 TDP1 CPT inconclusive.
COc1cc(NC(=O)CC(c2cccs2)N2Cc3ccccc3C2=O)cc(OC)c1OC (stereo not given) was read as TDP1 block inactive, TDP1 cell noCPT 23.1µM and DT40 TDP1 CPT 23.1µM.
`CCn1c(CC(=O)Nc2ccc(F)cc2)nnc1SCC(=O)N1CCOCC1` gave TDP1 block inactive, TDP1 cell noCPT inactive, RORgamma inh inactive, Gal4-VP16 FLuc inactive and DT40 TDP1 CPT inactive.
COc1cccc(OCC(=O)NNC(=O)Cc2cccs2)c1 was read as TDP1 block inactive, TDP1 cell noCPT inactive, RORgamma inh inactive, Gal4-VP16 FLuc inactive and DT40 TDP1 CPT inactive.
For CC(C)c1ccc(NC(=S)NC2CCN(Cc3ccccc3)CC2)cc1 the results were TDP1 block inactive, TDP1 cell noCPT 23µM, RORgamma inh 16µM, Gal4-VP16 FLuc inconclusive and DT40 TDP1 CPT inconclusive.
CN(c1ccccc1)S(=O)(=O)c1ccc(NC(=S)NC(=O)c2ccccc2)cc1 was read as TDP1 block inactive, TDP1 cell noCPT 26µM, RORgamma inh 18µM, Gal4-VP16 FLuc inconclusive and DT40 TDP1 CPT inconclusive.
Cc1nnc(SCC(=O)NC2CCCCC2C)s1 (stereo not given) was read as TDP1 block inactive, TDP1 cell noCPT inactive, RORgamma inh inactive, Gal4-VP16 FLuc inactive and DT40 TDP1 CPT inactive.
`Cc1occc1C(=O)NNC(=S)NC(=O)COc1ccc(Cl)cc1Cl` gave TDP1 block inactive, TDP1 cell noCPT 18µM, RORgamma inh 16µM, Gal4-VP16 FLuc inconclusive and DT40 TDP1 CPT inconclusive.
O=C(Nc1ccccc1)C1=C[C@@H](c2coc3ccccc3c2=O)C[C@@H](OCc2ccc(CO)cc2)O1 was read as TDP1 block inactive, TDP1 cell noCPT 15µM, RORgamma inh inactive, Gal4-VP16 FLuc inactive and DT40 TDP1 CPT inconclusive.
For CCN1CCN(CC(=O)Nc2ccc(Cl)c(S(=O)(=O)N(C)C)c2)CC1 the results were TDP1 block inactive, TDP1 cell noCPT inactive, RORgamma inh inconclusive, Gal4-VP16 FLuc inconclusive and DT40 TDP1 CPT inactive.
Screening C[C@H](NC(=O)Cc1cccc2ccccc12)C(=O)N1CCOCC1 returned TDP1 block inactive, TDP1 cell noCPT inactive and DT40 TDP1 CPT inactive.
`Cc1ccc2c(C)nc(Nc3nc(CSc4nc5ccccc5[nH]4)cc(=O)[nH]3)nc2c1` gave TDP1 block inactive, TDP1 cell noCPT 12µM, RORgamma inh inconclusive, Gal4-VP16 FLuc 5.6µM and DT40 TDP1 CPT 12µM.
NC(=S)Nc1ccc(C(F)(F)F)cc1Cl was read as TDP1 block inactive, TDP1 cell noCPT inconclusive, RORgamma inh inactive, Gal4-VP16 FLuc inactive and DT40 TDP1 CPT inconclusive.
`CCCn1c(=S)[nH]c2cc(C(=O)N3CCN(C4CCCCC4)CC3)ccc2c1=O` gave TDP1 block inactive, TDP1 cell noCPT inconclusive, RORgamma inh 10µM, Gal4-VP16 FLuc inactive and DT40 TDP1 CPT inconclusive.
CC(Cc1c[nH]c2ccccc12)NC(N)=O (stereo not given) was read as TDP1 block inactive, TDP1 cell noCPT inactive, RORgamma inh inactive, Gal4-VP16 FLuc inactive and DT40 TDP1 CPT inactive.
CSc1nc2ccc(NC(=O)c3cccs3)cc2s1 was read as TDP1 block inactive, TDP1 cell noCPT inconclusive and DT40 TDP1 CPT inconclusive.
For CC(NC(=O)CSc1nnc2n1CCCCC2)c1ccccc1Cl (stereo not given) the results were TDP1 block inactive, TDP1 cell noCPT inactive and DT40 TDP1 CPT inactive.
Screening COc1ccc(CNC(=S)Nc2cc(C)ccc2C)cc1 returned TDP1 block inactive, TDP1 cell noCPT 18µM, RORgamma inh 7.9µM, Gal4-VP16 FLuc 7.1µM and DT40 TDP1 CPT inconclusive.
`O=C(/C=C\Nc1ccccn1)c1ccccc1` gave TDP1 block inactive, TDP1 cell noCPT inactive, RORgamma inh 5.01µM, Gal4-VP16 FLuc 12.6µM and DT40 TDP1 CPT inactive.
O=[N+]([O-])c1cccnc1Sc1ccc(Cl)cc1 was read as TDP1 cell noCPT inactive, RORgamma inh inactive, Gal4-VP16 FLuc inactive and DT40 TDP1 CPT inactive.
COc1ccc(Br)cc1CN(C)C(=O)Cc1ccc(S(=O)(=O)N2CCOCC2)s1 was read as TDP1 block inactive, TDP1 cell noCPT 21µM and DT40 TDP1 CPT inconclusive.
`O=C(CNC(=O)c1ccccc1)N=Nc1c(O)[nH]c2ccc(Br)cc12` gave TDP1 block inactive, TDP1 cell noCPT inactive, RORgamma inh inactive, Gal4-VP16 FLuc inconclusive and DT40 TDP1 CPT inconclusive.
Screening Cc1ccc(-c2nnn(CC(=O)N(CC(=O)NC(C)C)c3cnc4ccccc4c3)n2)o1 returned TDP1 block inactive, TDP1 cell noCPT inactive, RORgamma inh inactive, Gal4-VP16 FLuc inactive and DT40 TDP1 CPT inactive.
Screening Cc1cc(/C=N/NC(=O)c2cccc(N(C)C)c2)c(C)n1-c1cc(C(=O)O)cc(C(=O)O)c1 returned TDP1 cell noCPT inactive, RORgamma inh inactive, Gal4-VP16 FLuc inactive and DT40 TDP1 CPT inactive.
Screening CC1CC(C)CN(C(=O)C(NS(=O)(=O)c2ccc(Br)s2)c2ccccc2)C1 (stereo not given) returned TDP1 block inactive, TDP1 cell noCPT 14.6µM, RORgamma inh inactive, Gal4-VP16 FLuc inactive and DT40 TDP1 CPT 18.4µM.
Screening CCOc1ccc(/C(CCC(=O)O)=N/NC(=S)NCCc2ccccc2)cc1 returned TDP1 block inactive, TDP1 cell noCPT inactive, RORgamma inh 7.9µM, Gal4-VP16 FLuc inconclusive and DT40 TDP1 CPT inactive.
Screening Cc1nc(NS(=O)(=O)c2cccs2)c2c3c(sc2n1)CCC3 returned TDP1 block inactive, TDP1 cell noCPT inactive, RORgamma inh inactive, Gal4-VP16 FLuc inactive and DT40 TDP1 CPT inactive.
`CC1(C)CC(=S)Nc2ccccc2S1` gave TDP1 block inactive, TDP1 cell noCPT inactive, RORgamma inh 2.82µM, Gal4-VP16 FLuc 5.01µM and DT40 TDP1 CPT inconclusive.
